Values without a mark were called inactive.
Assays:
Conditions in all cases: 60 µM; 5 days; temperature: 20 °C
Meloidogyne hapla J2 = test: proportion of mobile M. hapla J2 relative to DMSO control (fraction of DMSO control); higher = more viable, less nematicidal, active = 0.7 or less
Procedure, shortened: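 About 25 M. hapla J2 were placed in each well of a 96-well plate in distilled water, and compound was pinned in to a final 60 µM with 0.6% v/v DMSO. The sealed plates were shaken at 200 rpm at 20 °C for 5 days, after which 2 µL of 1 M NaOH went into each well. Mobility was then scored under the microscope and divided by the mean value from DMSO-only wells on the same plate. Each plate held eight such DMSO wells, and two biological replicates were averaged.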

Ditylenchus dipsaci = test: proportion of mobile D. dipsaci (mixed stage) relative to DMSO control (fraction of DMSO control); higher = more viable, less nematicidal, active = 0.86 or less; extreme values may be limits of the assay
Procedure, shortened: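 Ditylenchus dipsaci nematodes were cultured on pea plants in Gamborg B-5 agar, then extracted into water through a filter funnel, and roughly 20 worms in distilled water were placed in each well of a 96-well plate. Compound was pinned in to a final concentration of 60 µM (0.6% v/v DMSO), and the sealed plates were shaken at 200 rpm for 5 days at 20 °C. Mobile worms were counted under the microscope after 2 µL of 1 M NaOH was added. Mobility is given relative to DMSO controls as the mean of two biological replicates.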

[1] = tested on: Caenorhabditis elegans dauer (daf-2(e1370)); test: proportion of mobile C. elegans dauer larvae relative to DMSO control (fraction of DMSO control); higher = more viable, less nematicidal, active = 0.63 or less; extreme values may be limits of the assay
Procedure, shortened: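 Synchronized C. elegans daf-2(e1370) larvae were held at 25 °C for 48 h on MYOB plates with E. coli OP50 to form dauers, and about 20 dauers were added per 96-well well in liquid NGM. Compound was pinned to 60 µM final (0.6% v/v DMSO), and sealed plates were shaken at 200 rpm for 5 days at 20 °C. The proportion of mobile worms was scored under a dissection microscope relative to DMSO controls and averaged over two biological replicates.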

`O=C(CSc1nnc(-c2ccc(Cl)cc2)o1)NC1CC2CCC1C2` (configuration not stated) was tested, and the “proportion of mobile M. hapla J2” value (Meloidogyne hapla J2) was 0.693 (active) and the “proportion of mobile D. dipsaci” value (Ditylenchus dipsaci) was 1.

`Cc1ccc(-c2noc(-c3ccc(Br)cc3)n2)cc1` was tested, and the “proportion of mobile M. hapla J2” value (Meloidogyne hapla J2) was 1.05 and the “proportion of mobile D. dipsaci” value (Ditylenchus dipsaci) was 1.

With `N#Cc1ccccc1CSc1nnc(-c2ccco2)o1` the “proportion of mobile M. hapla J2” value (Meloidogyne hapla J2) was 0.859 and the “proportion of mobile D. dipsaci” value (Ditylenchus dipsaci) was 1.

In the case of `COc1cccc(-c2nnc(SCC(=O)NC3CCCCC3)o2)c1`, the “proportion of mobile M. hapla J2” value (Meloidogyne hapla J2) is reported as 0.869 and the “proportion of mobile D. dipsaci” value (Ditylenchus dipsaci) is reported as 1.

For `CC(C)(C)c1ccc(OCc2nc(-c3ccncc3)no2)c(Br)c1`, the “proportion of mobile M. hapla J2” value (Meloidogyne hapla J2) was 0.875 and the “proportion of mobile D. dipsaci” value (Ditylenchus dipsaci) was 1.

With `COc1cccc(CSc2nnc(-c3ccco3)n2C)c1` the “proportion of mobile M. hapla J2” value (Meloidogyne hapla J2) was 0.965 and the “proportion of mobile D. dipsaci” value (Ditylenchus dipsaci) was 1.

In the case of `Cc1ccc(-c2nc(-c3ccc(C(F)(F)F)cc3)no2)cc1`, the “proportion of mobile M. hapla J2” value (Meloidogyne hapla J2) is reported as 0.952 and the “proportion of mobile D. dipsaci” value (Ditylenchus dipsaci) is reported as 1.

`CCOc1ccccc1-c1nnc(SCC(=O)N2CCC(C)CC2)o1` was tested, and the “proportion of mobile M. hapla J2” value (Meloidogyne hapla J2) was 0.856 and the “proportion of mobile D. dipsaci” value (Ditylenchus dipsaci) was 1.

For `O=C(CSc1nnc(-c2ccco2)o1)Nc1ccccc1F`, the “proportion of mobile M. hapla J2” value (Meloidogyne hapla J2) was 0.933 and the “proportion of mobile D. dipsaci” value (Ditylenchus dipsaci) was 1.

For `CCCC(=O)Nc1ccccc1-c1nc(-c2cccnc2)no1`, the “proportion of mobile M. hapla J2” value (Meloidogyne hapla J2) was 1.04 and the “proportion of mobile D. dipsaci” value (Ditylenchus dipsaci) was 1.

For `N#Cc1ccccc1NC(=O)CSc1nnc(-c2ccccc2)o1`, the “proportion of mobile M. hapla J2” value (Meloidogyne hapla J2) was 0.955 and the “proportion of mobile D. dipsaci” value (Ditylenchus dipsaci) was 1.

For `COc1ccc(-c2noc(C3CCCCC3)n2)cc1`, the “proportion of mobile M. hapla J2” value (Meloidogyne hapla J2) was 0.927 and the “proportion of mobile D. dipsaci” value (Ditylenchus dipsaci) was 1.

In the case of `CC1Cc2ccccc2N1C(=O)CSc1nnc(-c2ccccc2)o1` (configuration not stated), the “proportion of mobile M. hapla J2” value (Meloidogyne hapla J2) is reported as 1.03 and the “proportion of mobile D. dipsaci” value (Ditylenchus dipsaci) is reported as 1.

`Cc1ccc(-c2nc(-c3ccccn3)no2)cc1C` was tested, and the “proportion of mobile M. hapla J2” value (Meloidogyne hapla J2) was 1.03 and the “proportion of mobile D. dipsaci” value (Ditylenchus dipsaci) was 1.

`Cc1ccc(-c2noc(CSc3nc(C)cc(C)n3)n2)cc1` was tested, and the “proportion of mobile M. hapla J2” value (Meloidogyne hapla J2) was 0.974 and the “proportion of mobile D. dipsaci” value (Ditylenchus dipsaci) was 1.

For `Cc1ccc(OCc2nc(-c3ccc4c(c3)OCO4)no2)cc1C`, the “proportion of mobile M. hapla J2” value (Meloidogyne hapla J2) was 1.04 and the “proportion of mobile D. dipsaci” value (Ditylenchus dipsaci) was 1.

`Clc1ccc(CSc2nnc(-c3ccccc3Cl)o2)cc1` was tested, and the “proportion of mobile M. hapla J2” value (Meloidogyne hapla J2) was 0.888 and the “proportion of mobile D. dipsaci” value (Ditylenchus dipsaci) was 1.

With `N#Cc1ccc(CSc2nnc(-c3ccccc3)o2)cc1` the “proportion of mobile M. hapla J2” value (Meloidogyne hapla J2) was 0.798 and the “proportion of mobile D. dipsaci” value (Ditylenchus dipsaci) was 1.

With `O=C(c1ccccc1-c1nc(-c2ccc(Cl)cc2)no1)N1CCCCC1` the “proportion of mobile M. hapla J2” value (Meloidogyne hapla J2) was 0.941 and the “proportion of mobile D. dipsaci” value (Ditylenchus dipsaci) was 1.

With `CC(=O)Nc1cccc(-c2nnc(SCc3ccc(F)cc3)o2)c1` the “proportion of mobile M. hapla J2” value (Meloidogyne hapla J2) was 0.959 and the “proportion of mobile D. dipsaci” value (Ditylenchus dipsaci) was 1.

In the case of `Clc1ccc(OCc2nc(-c3cccs3)no2)cc1`, the “proportion of mobile M. hapla J2” value (Meloidogyne hapla J2) is reported as 0.923 and the “proportion of mobile D. dipsaci” value (Ditylenchus dipsaci) is reported as 1.

For `COc1ccc(-c2noc(COc3ccc(C)c(C)c3)n2)cc1`, the “proportion of mobile M. hapla J2” value (Meloidogyne hapla J2) was 0.969 and the “proportion of mobile D. dipsaci” value (Ditylenchus dipsaci) was 1.

For `Clc1ccc(SCc2nc(-c3ccccn3)no2)cc1`, the “proportion of mobile M. hapla J2” value (Meloidogyne hapla J2) was 0.0259 (active) and the “proportion of mobile D. dipsaci” value (Ditylenchus dipsaci) was 1.

With `CC(C)Oc1ccc(-c2nc(-c3ccccn3)no2)cc1` the “proportion of mobile M. hapla J2” value (Meloidogyne hapla J2) was 0.943 and the “proportion of mobile D. dipsaci” value (Ditylenchus dipsaci) was 1.

For `Cc1csc(NC(=O)CSc2nnc(-c3cccc(Cl)c3)o2)n1`, the “proportion of mobile C. elegans dauer larvae” value [1] was 1 and the “proportion of mobile D. dipsaci” value (Ditylenchus dipsaci) was 1.

With `Cc1cccc(-c2nnc(SCC(=O)Nc3ccc(Br)c(C)c3C)o2)c1` the “proportion of mobile C. elegans dauer larvae” value [1] was 1 and the “proportion of mobile D. dipsaci” value (Ditylenchus dipsaci) was 1.

`Cc1ccc(-c2nc(-c3ccc(F)cc3)no2)cc1` was tested, and the “proportion of mobile M. hapla J2” value (Meloidogyne hapla J2) was 1.04 and the “proportion of mobile D. dipsaci” value (Ditylenchus dipsaci) was 0.708 (active).

`COc1ccccc1OCc1nc(-c2cccc(Br)c2)no1` was tested, and the “proportion of mobile M. hapla J2” value (Meloidogyne hapla J2) was 0.499 (active) and the “proportion of mobile D. dipsaci” value (Ditylenchus dipsaci) was 1.

In the case of `Cc1ccccc1-c1noc(-c2cccc(Br)c2)n1`, the “proportion of mobile M. hapla J2” value (Meloidogyne hapla J2) is reported as 1.04 and the “proportion of mobile D. dipsaci” value (Ditylenchus dipsaci) is reported as 1.

With `Fc1cccc(-c2nc(-c3ccccc3)no2)c1` the “proportion of mobile C. elegans dauer larvae” value [1] was 1 and the “proportion of mobile D. dipsaci” value (Ditylenchus dipsaci) was 1.

`COc1cccc(-c2noc(COc3ccc(C(C)C)cc3)n2)c1` was tested, and the “proportion of mobile M. hapla J2” value (Meloidogyne hapla J2) was 0.968 and the “proportion of mobile D. dipsaci” value (Ditylenchus dipsaci) was 1.

In the case of `COc1ccccc1-c1nc(-c2ccc(Br)cc2)no1`, the “proportion of mobile M. hapla J2” value (Meloidogyne hapla J2) is reported as 1.04 and the “proportion of mobile D. dipsaci” value (Ditylenchus dipsaci) is reported as 1.

With `Brc1cccc(-c2noc(-c3ccc4c(c3)OCO4)n2)c1` the “proportion of mobile M. hapla J2” value (Meloidogyne hapla J2) was 1.03 and the “proportion of mobile D. dipsaci” value (Ditylenchus dipsaci) was 1.

With `COc1ccc(-c2noc(COc3ccccc3)n2)cc1` the “proportion of mobile M. hapla J2” value (Meloidogyne hapla J2) was 1.02 and the “proportion of mobile D. dipsaci” value (Ditylenchus dipsaci) was 1.

`COc1ccc(-c2noc(-c3ccccc3C(=O)Nc3cccc(C)c3C)n2)cc1` was tested, and the “proportion of mobile M. hapla J2” value (Meloidogyne hapla J2) was 0.912 and the “proportion of mobile D. dipsaci” value (Ditylenchus dipsaci) was 1.

With `COc1ccc(-c2noc(COc3ccc(C4CCCCC4)cc3)n2)cc1` the “proportion of mobile M. hapla J2” value (Meloidogyne hapla J2) was 0.62 (active) and the “proportion of mobile D. dipsaci” value (Ditylenchus dipsaci) was 1.

For `COc1ccc(-c2nnc(SCc3cccc(C#N)c3)o2)cc1`, the “proportion of mobile M. hapla J2” value (Meloidogyne hapla J2) was 0.785 and the “proportion of mobile D. dipsaci” value (Ditylenchus dipsaci) was 1.

In the case of `Clc1ccccc1OCc1nc(-c2ccc(Br)cc2)no1`, the “proportion of mobile M. hapla J2” value (Meloidogyne hapla J2) is reported as 1.02 and the “proportion of mobile D. dipsaci” value (Ditylenchus dipsaci) is reported as 1.

In the case of `COc1nc(C)ccc1-c1noc(-c2ccc(C)cc2)n1`, the “proportion of mobile M. hapla J2” value (Meloidogyne hapla J2) is reported as 0.926 and the “proportion of mobile D. dipsaci” value (Ditylenchus dipsaci) is reported as 1.

With `Clc1cccc(-c2nc(-c3ccc4c(c3)OCO4)no2)c1` the “proportion of mobile M. hapla J2” value (Meloidogyne hapla J2) was 0.943 and the “proportion of mobile D. dipsaci” value (Ditylenchus dipsaci) was 1.

For `Brc1cccc(-c2nc(-c3ccncc3)no2)c1`, the “proportion of mobile M. hapla J2” value (Meloidogyne hapla J2) was 0.991 and the “proportion of mobile D. dipsaci” value (Ditylenchus dipsaci) was 1.
